Rows were chosen to be rich in hits. Some 11% of all compounds tested hit in one or more screens of this group.
L3MBTL1 inh: qHTS Assay for the Inhibitors of L3MBTL1; Lethal(3)malignant brain tumor-like protein 1 (Homo sapiens), Q9Y468; AlphaScreen L3MBTL1–H3K9me1 peptide binding; Potency, µM (titrated, usually from 57.1 µM), for inactives: at the top dose activity, negative = inhibition, most hits filed as inhibitors; actives 0.66% (n = 230,000); AID 485360, 2010; note: potency is the fitted concentration of half-maximal effect; % is set by controls: 0 for no effect and ±100 for the full control effect; nearly all actives have a fitted effect of over 60% in size
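Read-out is AlphaScreen signal from streptavidin donor and nickel chelate acceptor beads (10 ug/mL final each) bridging L3MBTL1 (50 nM) and biotinylated K9-monomethylated H3(1-15) peptide (75 nM), after 30 min compound exposure at room temperature.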
G9a block: qHTS Assay for Inhibitors of Histone Lysine Methyltransferase G9a | Histone-lysine N-methyltransferase EHMT2 (Homo sapiens), Q96KQ7 | AID 504332, 2011 | G9a H3K9 monomethylation, AlphaScreen, 2 h | Potency, µM (top dose mostly 102 µM), inactives show top-dose activity, negative = inhibition, usual class: inhibitors | actives 8.8% (n = 350,000); note: potency is the fitted concentration of half-maximal effect; % is set by controls: 0 for no effect and ±100 for the full control effect; nearly all actives have a fitted effect of over 75% in size
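Chemiluminescent proximity detection of H3K9 monomethylation, read after 10 min bead incubation in the dark. Reaction: 20 nM G9a, 500 nM biotin-H3K9 peptide, 20 uM SAM cofactor, 2 h, room temperature, following 15 min enzyme-compound preincubation.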
JMJD2A Tudor: qHTS Assay for Inhibitors of JMJD2A-Tudor Domain; actives 4.4% (n = 390,000); AlphaScreen JMJD2A-Tudor / H3K4me3 peptide binding; Lysine-specific demethylase 4A (Homo sapiens), O75164; Potency, µM (doses to about 114 µM), for inactives: at the top dose activity change, negative = inhibition, actives largely listed as inhibitors; note: potency is the fitted concentration of half-maximal effect; % is set by controls: 0 for no effect and ±100 for the full control effect; nearly all actives have a fitted effect of over 50% in size
HP1b chromo inh: HTS for Inhibitors of HP1-beta Chromodomain Interactions with Methylated Histone Tails; Chromobox protein homolog 1 (Homo sapiens), P83916; AlphaScreen HP1-beta / biotin-H3K9me3 peptide binding; Potency, µM (doses to about 114 µM), for inactives: at the top dose activity change, negative = inhibition, hits mostly inhibitors; actives 0.56% (n = 390,000); note: potency is the fitted concentration of half-maximal effect; nearly all actives have a fitted effect of over 70% in size
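AlphaScreen: HP1-beta (50 nM) preformed 30 min with biotin-H3(1-18)K9me3 peptide (50 nM) in PBS pH 7.4, 0.01% Tween-20. Compound added for 30 min at RT, then streptavidin donor/nickel chelate acceptor beads (10 ug/mL) for 30 min.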
BAZ2B inh: qHTS Assay for Inhibitors of BAZ2B; Bromodomain adjacent to zinc finger domain protein 2B (Homo sapiens), Q9UIF8; AlphaScreen BAZ2B-H3K14Ac peptide displacement; Potency, µM (highest dose often 114 µM), for the others: top-dose activity change, negative = inhibition, hits mostly inhibitors; actives 4.4% (n = 360,000); AID 504333, 2011; note: potency is the fitted concentration of half-maximal effect; % is set by controls: 0 for no effect and ±100 for the full control effect; nearly all actives have a fitted effect of over 60% in size
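Protein-peptide AlphaScreen: BAZ2B 50 nM, b-H3K14Ac 50 nM, 1x PBS pH 7.4 + 0.01% Tween-20. Preincubation 30 min RT; cpd 30 min RT (top 110 uM); beads 20 min RT, light-protected.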
PI5P4Ka inh: qHTS for Inhibitors of phosphatidylinositol 5-phosphate 4-kinase (PI5P4K); max response, %; actives 1.2% (n = 330,000); AID 652105, 2013; PI5P4Kalpha enzyme, ADP-Glo luminescence, 60 min; hits give low values; active = max response of -50% or lower; inconclusive = between -30% and -50%; inactive = -30% or higher; note: value at the top dose of about 77 µM; % is set by controls: 0 for no effect and ±100 for the full control effect
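Luminescence from ADP-Glo served as readout of PI5P4Kalpha activity in a qHTS format. Reaction: enzyme, substrate, compound, ATP at 5 microM final, 60 min at RT.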
* marks the source's active call; other numbers are inactive results; ? = inconclusive; / = not tested or not shown; ! = a repeat was not active; [ ] = remark or other dose. Unless noted, calls come from the whole dose curve; as a rule, active = well fitted inhibition curve with a large enough effect; inconclusive = small, poorly fitted or top-dose-only effect; inactive = no such curve, though single readings can be large or run the other way.

SMILES	L3MBTL1 inh	G9a block	JMJD2A Tudor	HP1b chromo inh	BAZ2B inh	PI5P4Ka inh
c1ccc2sc(N3CCN(Cc4nnnn4CC4CCCO4)CC3)nc2c1 (stereo unspecified)	1%	28µM*	-12%	26%	/	/
COC(=O)c1cccnc1NC(=S)NC1CCCCC1	/	14µM*	-25%	38%	9%	10
Cc1ccc(NC(=O)CN2C(=O)CC(c3ccco3)Sc3ccccc32)cc1Cl (stereo unspecified)	/	7%[59 µM]	-20%	14%	-2%	/
O=C(CNC(=O)c1ccco1)OCC(=O)c1ccc([N+](=O)[O-])cc1	/	25µM*	-32%	9%	3%	-11
C=CCN1C(=O)/C(=C\c2ccc(OC(=O)c3ccco3)c(OC)c2)SC1=S	/	14µM*	?	-20%	10µM*	0
COCCn1c(C)cc(C(=O)COC(=O)c2c(C)nn(Cc3ccccc3)c2C)c1C	-11%	79µM*	?	?	?	-4
CN1CCOc2cc(S(=O)(=O)N3CCN(c4nc(-c5cccs5)nc5ccccc45)CC3)ccc21	/	/	-23%	-8%	/	/
O=C(O)c1cc(NC(=O)c2ccc3c(c2)C(=O)N(Cc2ccccc2)C3=O)cc(C(=O)O)c1	/	/	9%	26%	?	-22
CCc1ccccc1NS(=O)(=O)c1ccc2c(c1)CC(=O)N2	/	11%[59 µM]	-23%	44%	/	/
Cc1nc2cc(Cl)ccc2n1-c1ccccc1	/	4%[59 µM]	-12%	19%	?	/
CCOc1ccc(-n2c(=O)c3c(C)c(C)sc3n(Cc3ccccc3C)c2=O)cc1	/	8%[59 µM]	-12%	12%	3%	/
CCOC(=O)C1=C(c2ccccc2)Nc2ncnn2C1c1ccc(OC)c(OC)c1OC (stereo unspecified)	0%	-1%	-13%	21%	2%	/
Cc1cnc(NC(=O)c2ccncc2)s1	-6%	50µM*	5%	11%	-29%	-12
Cc1ccc(NS(=O)(=O)c2ccc3c(c2)CCN(C(=O)C(F)(F)F)C3)cc1C	/	/	-14%	/	/	/
O=C(COc1ccc(/C=N/NS(=O)(=O)c2ccccc2)cc1)Nc1cccc(Cl)c1	-10%	50µM*	-23%	27%	1%	-8
COc1ccc(/C=C/C(=O)c2cc(Cl)ccc2O)c(OC)c1	?	/	?	?	25µM*	35
C#CCOCCOCCOCCNc1nc(N2CCN(C(=O)CCCCCCCCCCNC(=O)Cn3cc(CCCCCN)nn3)CC2)nc(N2CCN(C(=O)CCCCCCCCCCNC(=O)Cn3cc(CCCCCN)nn3)CC2)n1	16%	-13%[2.33 µM]	56µM*	?	56µM*	-64*
CCOC(=O)c1c(CS(=O)(=O)c2ccccc2)n(C)c2cc(Br)c(O)c(CN(C)C)c12	-16%	-6%	-18%	6%	19%	0
Cn1c(=O)c2nc(SCC(=O)Nc3cc(Cl)cc(Cl)c3)n(C)c2n(C)c1=O	/	9%[59 µM]	-11%	27%	-3%	/
O=C(O)CNS(=O)(=O)c1ccc2c(c1)C(=O)c1cc(S(=O)(=O)NCC(=O)O)ccc1-2	0%	45µM*	-14%	19%	-2%	-4
CCOC(=O)CSc1ccc(S(=O)(=O)N2CCCCC2)cc1[N+](=O)[O-]	-15%	-14%	?	-6%	?	4
c1coc(CNc2nc(-c3cccs3)cs2)c1	28µM*	20µM*	?	-32%	45µM*	2
O=C(N/N=C/c1ccccn1)c1ccco1	2%	?	-11%	37%	?	/
CCc1ccc(-n2c(C)n[nH]c2=S)cc1	-1%	-48%	3.5µM*	8%	1%	-4
Cc1ccn2c(Nc3ccc4c(c3)OCCO4)c(-c3cccs3)nc2c1	/	14µM*	?	?	25µM*	/
SMILES	L3MBTL1 inh	G9a block	JMJD2A Tudor	HP1b chromo inh	BAZ2B inh	PI5P4Ka inh
CC(=O)Oc1ccc2c(=O)c(/C=N/c3cc(=O)[nH]c(=S)[nH]3)coc2c1	-13%	35µM*	-20%	20%	-24%	-91*
COc1ccccc1N1CCN(S(=O)(=O)c2ccc3c(c2)NC(=O)C(C)S3)CC1 (stereo unspecified)	/	77%	-22%	23%	-18%	3
O=C(Nc1ccc(F)cc1)c1cccnc1Oc1ccccc1	/	6%	3%	25%	3%	5
O=C1CSC(=S)N1/N=C/c1cccc(C(F)(F)F)c1	/	?	?	-9%	-14%	-29
COCC(C)n1c(C)cc(C(=O)COC(=O)c2c(C)nn(-c3ccccc3)c2C)c1C (stereo unspecified)	-10%	50µM*	?	?	?	3
O=[N+]([O-])c1ccc2nc(NS(=O)(=O)c3ccc(F)cc3)sc2c1	/	79µM*	-20%	16%	-11%	?
COc1cc(-n2nc(C)c3c2OC(N)=C(C#N)C3c2ccccc2)c(Cl)c(Br)c1O (stereo unspecified)	/	?	-33%[11.4 µM]	45µM*	45µM*	-57*
Cc1nnc(SCC(=O)NCc2ccc(N(C)C)cc2)c2nn(-c3ccccc3)c(C)c12	/	?	?	-17%	?	/
COc1ccccc1-c1nc(-c2ccc(Br)o2)no1	/	50µM*!	13%	64%	-12%	7
Fc1ccccc1-n1ncc2c1ncn1nc(COc3ccc(Cl)cc3)nc21	/	10%[59 µM]	-5%	27%	0%	/
CC(C)n1c(CSCc2ccc(Cl)cc2Cl)n[nH]c1=S	/	13µM*	-12%[57.1 µM]	-5%	?	5
NC(=O)C1CCCN(CCc2ccccc2)C1 (stereo unspecified)	5%	1%[59 µM]	-17%	23%	-3%	/
COc1cc(/C=N/NC(=O)c2cccs2)ccc1O	0%	/	0%	76%	-4%	7
FC(F)(F)c1cnc(-c2cnc(-c3ccncc3)nc2)c(Cl)c1	14%	-6%	-14%	30%	4%	12
COc1cccc(NC(=O)C2CCN(S(=O)(=O)c3ccc4[nH]c5c(c4c3)CCCCC5)CC2)c1	/	-39%[59 µM]	-31%	10%	-16%	/
O=C(CCC1CCCCC1)NCc1ccc(F)cc1	7%	7%[59 µM]	2%	56%	-5%	-4
Cc1cccc(Oc2ccc3c(c2)Oc2ccccc2NC3=O)c1	/	4%[59 µM]	50µM*	-15%	50µM*	/
Cc1oc(-c2ccccc2Cl)nc1CN1CCCC1c1ccc(F)cc1 (stereo unspecified)	4%	/	-16%	32%	-2%	1
NCC1O[C@@H](OC2C(N)C[C@H](N)[C@@H](O[C@H]3OC(CO)C(O)C(N)C3O)C2O)C(N)C(O)C1O (stereo partly specified)	/	-5%[2.33 µM]	/	/	/	/
Cc1cc(/C=N/NC(=O)c2ccccn2)c(C)n1-c1cccc([N+](=O)[O-])c1	-2%	?	?	?	45µM*	-7
O=C1CCCCCN1Sc1ccccc1	0%	10µM*	-7%	54%	1%	0

Source: PubChem
